Assay results published in the supplement of paper PMC6555819.

Tests used:
Experiment in all cases: PBM binding z-score (relative to random genomic background probes); higher = stronger binding; sequences stand for … in GC…GCGATTGACAGCGTAGAATGAAGG
[1] = system: FXR:RXRa (NR concentration 270 nM, RXRa partner concentration 90 nM)
In short: (§1)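 For binding z-scores, the reference was random background probes on custom Agilent 4×180K protein-binding microarrays. These arrays were incubated 1 h with ligand-free nuclear receptor dimers in PBS pH 7.4, 2% milk, 0.02% Triton X-100, 1 mM DTT, 0.2 mg/mL BSA and 0.4 mg/ml salmon testes DNA. Fluorescence was scanned after antibody detection of each partner (one per run) and regression-normalized.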

[2] = system: LXRa:RXRa (NR concentration 270 nM, RXRa partner concentration 90 nM)
In short: as §1

[3] = system: LXRa homodimer (NR concentration 270 nM)
In short: as §1

[4] = system: LXRb:RXRa (NR concentration 270 nM, RXRa partner concentration 90 nM)
In short: as §1

[5] = system: LXRb homodimer (NR concentration 270 nM)
In short: as §1

[6] = system: PPARa:RXRa (NR concentration 270 nM, RXRa partner concentration 90 nM)
In short: as §1

[7] = system: PPARg:RXRa (NR concentration 180 nM, RXRa partner concentration 90 nM)
In short: as §1

[8] = system: PPARg:RXRa 270nM:90nM, anti-RXR (NR concentration 270 nM, RXRa partner concentration 90 nM)
In short: as §1

[9] = system: PPARg:RXRa 30nM:10nM, anti-RXR (NR concentration 30 nM, RXRa partner concentration 10 nM)
In short: as §1

[10] = system: PPARg:RXRa 90nM:30nM, anti-RXR (NR concentration 90 nM, RXRa partner concentration 30 nM)
In short: as §1

[11] = system: PPARg:RXRa DBDmut IVT, anti-RXR (DBD mutation: RXRa K156A/R161A, NR concentration 270 nM, RXRa partner concentration 90 nM)
In short: as §1

[12] = system: PPARg:RXRa IVT, anti-PPARg (NR concentration 270 nM, RXRa partner concentration 90 nM)
In short: as §1

[13] = system: PPARg DBDmut:RXRa IVT, anti-PPARg (DBD mutation: PPARg1 K132A/R137A, NR concentration 270 nM, RXRa partner concentration 90 nM)
In short: as §1

[14] = system: PPARg DBDmut IVT, anti-PPARg (DBD mutation: PPARg1 K132A/R137A, NR concentration 270 nM)
In short: as §1

[15] = system: PPARg homodimer (NR concentration 180 nM)
In short: as §1

[16] = system: PXR:RXRa (NR concentration 270 nM, RXRa partner concentration 90 nM)
In short: as §1

[17] = system: PXR homodimer (NR concentration 270 nM)
In short: as §1

[18] = system: RARa:RXR (NR concentration 270 nM, RXRa partner concentration 90 nM)
In short: as §1

[19] = system: RARa homodimer (NR concentration 270 nM)
In short: as §1

[20] = system: RARb:RXRa (NR concentration 270 nM, RXRa partner concentration 90 nM)
In short: as §1

| Sequence | PBM binding z-score [1] | PBM binding z-score [2] | PBM binding z-score [3] | PBM binding z-score [4] | PBM binding z-score [5] | PBM binding z-score [6] | PBM binding z-score [7] | PBM binding z-score [8] | PBM binding z-score [9] | PBM binding z-score [10] | PBM binding z-score [11] | PBM binding z-score [12] | PBM binding z-score [13] | PBM binding z-score [14] | PBM binding z-score [15] | PBM binding z-score [16] | PBM binding z-score [17] | PBM binding z-score [18] | PBM binding z-score [19] | PBM binding z-score [20] |
| --- | --- | --- | --- | --- | --- | --- | --- | --- | --- | --- | --- | --- | --- | --- | --- | --- | --- | --- | --- | --- |
| ATCTCTAGGTAAAGGTTCAGTGAATCCCGAGGAT | 0.405 | 0.578 | 0.436 | 0.491 | 0.67 | 2.93 | 4.99 | 5.83 | 3.95 | 5.85 | 2.8 | 3.07 | 1.06 | 0.461 | 0.615 | 0.795 | 0.0698 | 0.886 | 0.514 | 1.32 |
| GGAAAGAGGGCATTCGAGTTGATAGCATGGCGAT | 1.74 | 2.82 | 0.148 | 1.13 | 0.213 | 1.92 | 0.905 | 1.19 | 0.366 | 0.958 | 2.82 | 1.52 | 0.272 | 0.297 | 0.828 | 4.41 | 1.31 | 1.75 | 0.298 | 2.24 |
| CCGAGTAGGTTATGGAGCATTCAGGCAACGGTGA | 0.0328 | 0.259 | 0.125 | 0.219 | -0.185 | 1.01 | 1.36 | 2.08 | 0.32 | 1.46 | 3.11 | 2.34 | -1.14 | -0.703 | 0.952 | -0.208 | 0.0693 | 0.144 | 0.512 | 0.499 |
